# Data taken from PubChem BioAssay AID623923 (Vanderbilt Specialized Chemistry Center, 2012).
# Activity calls are given as the source filed them. The rule behind the calls is not given here.
# Assay: PubChem AID 623923
# Details: Ricerca radioligand binding panel, % inhibition, at 10 µM, stronger effect = higher value
compound,measurement,setting,value
COc1ccc(C)c2sc(NC(=O)c3ccncc3)nc12,inhibition,5-HT2B binding,70%
same,inhibition,DAT transporter binding,13%
same,inhibition,GABA-A muscimol site binding,47%
same,inhibition,NET transporter binding,18%
same,inhibition,PAF receptor binding,34%
same,inhibition,adenosine A2A binding,100%
same,inhibition,adenosine A3 binding,99%
same,"inhibition of radioligand binding, adenosine A1",,91% (active)
same,inhibition,hERG binding,13%
same,inhibition,muscarinic M1 binding,-3%
same,inhibition,muscarinic M2 binding,-2%
same,inhibition,muscarinic M3 binding,3%
same,inhibition,sigma 1 binding,39%
